Reference: the supplement of paper PMC10981050
Several values for one entry are separate records, joined by “and”; a condition that tells them apart may be missing. Equal values may be shown once. Where a name gives a salt, the structure may show the parent alone.

Assays:
Assay in all cases: cell viability relative to vehicle control; higher = less cytotoxic
Conditions in all cases: 10 µM
K562 = tested on: K562
In short: (§1)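 Four leukaemia lines, as CRISPR-edited mutant clones and isogenic wild-type clones, were tested against Selleck bioactive, kinase and epigenetic probe libraries after removal of identity-inconsistent compounds. Cells were exposed to a single 10 µM dose for 48 h, and CellTiter-Glo luminescence was then read. Viability was calculated relative to the on-plate vehicle control.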

MARIMO = tested on: MARIMO
In short: as §1

MOLM14 = tested on: MOLM14
In short: as §1

OCI-AML2 = tested on: OCI-AML2
In short: as §1

Row | Compound | cell viability (K562; SRSF2 genotype: SRSF2 P95H/wt) | cell viability (K562; SRSF2 genotype: SRSF2 wt/wt) [%] | cell viability (MARIMO; SRSF2 genotype: SRSF2 P95H/wt) [%] | cell viability (MARIMO; SRSF2 genotype: SRSF2 wt/wt) [%] | cell viability (MOLM14; SRSF2 genotype: SRSF2 P95H/wt) [%] | cell viability (MOLM14; SRSF2 genotype: SRSF2 wt/wt) [%] | cell viability (OCI-AML2; SRSF2 genotype: P95H/wt) [%] | cell viability (OCI-AML2; SRSF2 genotype: wt/wt) [%]
1 | CNCc1ccc(-c2[nH]c3cc(F)cc4c3c2CCNC4=O)cc1 | 94% and 103% | 97.8 | 84.7 | 86.7 | 50 | 29.4 | 44.2 | 55.8
2 | CC#Cc1cncc(-c2ccc3c(c2)C2(N=C(C)C(N)=N2)C2(CCC(OC)CC2)C3)c1 (stereo not drawn) | 108% and 98.5% | 107 | 100 | 103 | 98 | 98.9 | 88.8 | 93.1
3 | CC(C)=CCC[C@](C)(O[C@@H]1O[C@H](CO[C@@H]2OC[C@H](O)[C@H](O)[C@H]2O)[C@@H](O)[C@H](O)[C@H]1O)[C@H]1CC[C@]2(C)[C@@H]1[C@H](O)C[C@@H]1[C@@]3(C)CC[C@H](O[C@@H]4O[C@H](CO)[C@@H](O)[C@H](O)[C@H]4O[C@@H]4O[C@H](CO)[C@@H](O)[C@H](O)[C@H]4O)C(C)(C)[C@@H]3CC[C@]12C [Ginsenoside Rb2] | 86% and 89.7% | 84 | 88.4 | 98.1 | 92.2 | 87.7 | 83.2 | 101
4 | NC(=O)c1cnc(N[C@@H]2CCCC[C@@H]2N)nc1Nc1cccc(-n2nccn2)c1 | 16.9% and 18.1% | 15.9 | 16 | 12.6 | 2.43 | 1.83 | 0.51 | 3.84
5 | NCCCNCCCCNCCCN [Spermine] | 104% and 102% | 104 | 103 | 111 | 100 | 103 | 101 | 106
6 | N#C/C(=C1/SC[C@@H](c2ccc(Cl)cc2Cl)S1)n1ccnc1 [Luliconazole] | 85.6% and 83.3% | 82.6 | 78.9 | 100 | 88.7 | 89.5 | 62.5 | 83.5
7 | CCN(CC)CC#CCOC(=O)C(O)(c1ccccc1)C1CCCCC1 (stereo not drawn) [Oxybutynin (Ditropan)] | 97.7% and 102% | 104 | 82.9 | 95.9 | 83.5 | 100 | 91.8 | 87
8 | C/C=C/C=C/C(=O)O [Sorbic acid] | 92.4% and 92.8% | 92.6 | 90.7 | 99.1 | 99.3 | 101 | 106 | 106
9 | C=CCS[S+]([O-])CC=C (stereo not drawn) [Allicin] | 92.6% and 104% | 91.8 | 96 | 84.9 | 99.8 | 99.8 | 89.2 | 105
10 | CC(C)c1cc(C(C)C)c(CC(=O)NS(=O)(=O)Oc2c(C(C)C)cccc2C(C)C)c(C(C)C)c1 [Avasimibe (CI-1011)] | 79.7% and 76.5% | 64.5 | 80.8 | 92.2 | 68.6 | 78.6 | 92.5 | 84.8
11 | C1CNCCNCCNCCN1 [Cyclen] | 100% and 102% | 106 | 107 | 111 | 103 | 103 | 105 | 102
12 | CN1C(C(=O)Nc2ccccn2)=C(O)c2sc(Cl)cc2S1(=O)=O [Lornoxicam (Xefo)] | 94.3% and 91.8% | 87.5 | 87.2 | 95.8 | 91 | 87.8 | 92.8 | 94.5
13 | Cc1ccc(Nc2cc(N[C@@H]3CCCC[C@@H]3N)nnc2C(N)=O)nc1C | 80.8% and 84.1% | 80.7 | 76.2 | 79 | 18.6 | 18 | 15.1 | 25.2
14 | COC(=O)c1ccc(O)cc1 [Methyl 4-hydroxybenzoate] | 93% and 82.6% | 88.2 | 90.5 | 94.1 | 91.9 | 95.5 | 91.2 | 90.5
15 | O=C(O)c1cc(C(=O)O)c2c(n1)C(=O)C(=O)c1cc(C(=O)O)[nH]c1-2 [Pyrroloquinoline Quinone Disodium Salt] | 101% and 95.6% | 98.9 | 94.1 | 106 | 88.8 | 107 | 106 | 99.4
16 | Clc1cccc(Cl)c1NC1=NCCN1 [Clonidine hydrochloride (Catapres)] | 98.5% and 103% | 105 | 110 | 113 | 89.2 | 103 | 115 | 101
17 | CC(C)=CCC/C(C)=C/CC/C(C)=C/CCC(=O)OC/C=C(\C)CCC=C(C)C [Gefarnate] | 106% and 102% | 96.4 | 99.7 | 110 | 96.4 | 102 | 89.7 | 93.5
18 | COc1cccc(-n2c(=O)[nH]c3cc(Cl)n(-c4ccc(-c5cccc(OC)c5O)cc4)c3c2=O)c1 | 91.6% and 97.4% | 93 | 108 | 117 | 107 | 102 | 95.8 | 97.3
19 | OC[C@H]1O[C@@](CO)(OC[C@@]2(OC[C@@]3(O[C@H]4O[C@H](CO)[C@@H](O)[C@H](O)[C@H]4O)O[C@H](CO)[C@@H](O)[C@@H]3O)O[C@H](CO)[C@@H](O)[C@@H]2O)[C@@H](O)[C@@H]1O [Nystose] | 106% and 101% | 111 | 100 | 101 | 106 | 100 | 106 | 102
20 | Cn1cc(C(=O)Nc2ccc3c(c2)OCCO3)c2ccccc2c1=O | 88.4% and 81.6% | 81.2 | 80.4 | 83.5 | 84.3 | 82.8 | 80.3 | 95.8
21 | CS(=O)(=O)CCNCc1ccc(-c2ccc3ncnc(Nc4ccc(OCc5cccc(F)c5)c(Cl)c4)c3c2)o1 [Lapatinib] | 40.9% and 35.3% | 35.8 | 83.2 | 77.6 | 75.4 | 75.6 | 22.2 | 45.5
